Shiga inhibitor – Shiga toxin inhibition | Vero cells, Shiga toxin protein synthesis inhibition reporter | inhibition, % at 38.7 µM | 9.2% of 290,000 active | AID 2315; in the data active = inhibition mostly above about 28%, no sharp cut-off; inactive = mostly below about 43%; note: 0% is about no effect
Pf growth 96h – inhibits malaria parasite growth, 96 h. Potency, µM (highest dose often 28.7 µM), for the others: at the highest dose activity change, negative = inhibition, usual class: inhibitors. P. falciparum luciferase reporter growth, 96 h. AID 504834. 6.9% of 320,000 active; note: potency is the fitted concentration of half-maximal effect; % is set by controls: 0 for no effect and ±100 for the full control effect
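Erythrocytes infected with luciferase-expressing P. falciparum were dispensed at 2% hematocrit and 0.05% parasitemia (final), then incubated with compounds 96 hours at 37 C in 5% CO2. Luminescence after detection reagent addition reported growth.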
Pf growth 48h – P. falciparum growth inhibition at 48 hours (one generation) | AID 504832 | P. falciparum luciferase growth in erythrocytes, 48 h | Potency, µM (doses to about 28.7 µM), without a hit: at the top dose activity change, negative = inhibition, actives largely listed as inhibitors | 5.9% of 310,000 active; note: potency is the fitted concentration of half-maximal effect; % is set by controls: 0 for no effect and ±100 for the full control effect
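Compounds are pin-transferred into medium, infected erythrocytes (2% hematocrit, 0.1% parasitemia final) are added, and plates sit one parasite generation at 37 C in 5% CO2. Detection reagent is then added and luminescence measured.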
NS1 function inh – influenza NS1 inhibition; Potency, µM (top dose mostly 46.1 µM), inactives show at the highest dose activity, positive = more growth; 0.4% of 270,000 active; AID 2326; calls by dose curve; note: potency is the fitted concentration of half-maximal effect; actives are rising curves; nearly all actives have a fitted effect of over 50% in size
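Compounds were scored for reversing the slow growth caused by influenza A NS1 in S. cerevisiae, measured by optical density at 600 nm. Assay medium contained 2% galactose at pH 6.0; NS1-free yeast of the same strain were the positive control.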
FBPA Giardia inh – Giardia lamblia aldolase inhibition; 0.71% of 290,000 active; Potency, µM (top dose mostly 59.6 µM), without a hit: top-dose activity, negative = inhibition, actives largely listed as inhibitors; purified Giardia FBPA; note: potency is the fitted concentration of half-maximal effect; % is set by controls: 0 for no effect and ±100 for the full control effect; nearly all actives have a fitted effect of over 55% in size
Target sequence (A8B2U2 whole entry, looked up): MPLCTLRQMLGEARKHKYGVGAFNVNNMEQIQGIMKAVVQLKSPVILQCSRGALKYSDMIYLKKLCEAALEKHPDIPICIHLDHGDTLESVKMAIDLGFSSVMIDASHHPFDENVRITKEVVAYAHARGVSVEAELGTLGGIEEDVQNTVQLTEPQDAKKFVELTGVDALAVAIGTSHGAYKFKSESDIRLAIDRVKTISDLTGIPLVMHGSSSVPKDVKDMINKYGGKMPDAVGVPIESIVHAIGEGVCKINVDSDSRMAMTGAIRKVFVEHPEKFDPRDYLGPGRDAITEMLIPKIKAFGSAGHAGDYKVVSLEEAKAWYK
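40 nM FBPA preincubated 10 min at RT with compound (up to 57.5 uM final), then substrate plus GAPDH/TPI/NAD/arsenate coupling and diaphorase/resazurin added. Fluorescence read after 20 min at RT, 525/598 nm.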
CHX counter – counter-screen hit for Shiga toxin inhibitors, cycloheximide; cell reporter, cycloheximide protein synthesis inhibition counterscreen; max response, %; 12% of 300,000 active; in the data active = max response mostly above about 13%, no sharp cut-off; inactive = mostly below about 14%; note: read at 38.3 µM for the half of the compounds with a filed dose; 0% is about no effect
* marks the source's active call; other numbers are inactive results. This is a sample that favours compounds with a hit; in the whole collection about 21% have one here. Unless noted, calls come from the whole dose curve; as a rule, active = well fitted curve in the direction sought with a large enough effect; inconclusive = small, poorly fitted or top-dose-only effect, or another doubt; inactive = no such curve, though single readings can be large; an effect the other way counts as inactive or inconclusive.

O=C(Oc1ccccc1)C1O[C@@H]1c1ccccc1 (some centres not stated) was read as FBPA Giardia inh 1%.
For Cc1nccc2[nH]c(=O)c(C(=O)NC3CCCCC3C)cc12 (configuration not stated) the results were Shiga inhibitor 22, Pf growth 96h 3.3µM*, Pf growth 48h inconclusive, NS1 function inh 1%, FBPA Giardia inh 6% and CHX counter 1.
Cc1noc(C)c1S(=O)(=O)Nc1c(C)n(C)n(-c2ccccc2)c1=O was read as Shiga inhibitor -5, Pf growth 96h 102%, Pf growth 48h 23%, NS1 function inh -2%, FBPA Giardia inh 2% and CHX counter 0.
NCCCN1CCOCC1 was read as Shiga inhibitor 14, Pf growth 96h -20%, NS1 function inh 6%, FBPA Giardia inh 1% and CHX counter 0.
`N#CCSc1nnc(COc2cccc3ccccc23)n1-c1cccc(Cl)c1` gave Shiga inhibitor -9, Pf growth 96h 312%, Pf growth 48h inconclusive, NS1 function inh -32%, FBPA Giardia inh -20% and CHX counter 13.
`CC(C)CCN1C(=O)c2ccc(C(=O)Nc3ccc(Br)cc3C(=O)O)cc2C1=O` gave Shiga inhibitor -5, Pf growth 96h -27%, Pf growth 48h 29%, NS1 function inh 18%, FBPA Giardia inh -9% and CHX counter -1.
Cc1ccc(S(=O)(=O)N(C)Cc2ccc(-c3nnc4n3CCC4)cc2)cc1 was read as Shiga inhibitor 22, Pf growth 96h 11%, Pf growth 48h 10µM*, NS1 function inh -12%, FBPA Giardia inh -7% and CHX counter -4.
O=C(NCCC(=O)N1CCCCCCC1)c1ccc(Cl)cc1 was read as Pf growth 96h 5% and Pf growth 48h -6%.
`O=C(Cn1ncc(Cl)c(Cl)c1=O)NCC1CCCCC1` gave Shiga inhibitor -8, Pf growth 96h -3%, Pf growth 48h -18%, NS1 function inh 19%, FBPA Giardia inh 8% and CHX counter 30*.
For CCCC(=O)NC(=S)Nc1ccc(NC(=O)c2cccs2)cc1 the results were Shiga inhibitor 26, Pf growth 48h inconclusive, NS1 function inh -16%, FBPA Giardia inh -4% and CHX counter 12*.
For Cc1nn2c(-c3ccncc3)ccnc2c1Cl the results were Shiga inhibitor 5, Pf growth 96h -3%, Pf growth 48h inconclusive, FBPA Giardia inh 1% and CHX counter -4.
Screening COc1ccccc1C1=CC(=O)CC(C)(C)C1=O returned Pf growth 96h 81% and Pf growth 48h 7%.
`CN(CCN1CCOCC1)Cc1nc(-c2ccccc2)no1` gave Shiga inhibitor 14, Pf growth 96h 18%, Pf growth 48h -1%, NS1 function inh 1%, FBPA Giardia inh -2% and CHX counter 12*.
`CCCCCC/C=N/Nc1nnc(Cc2ccc(OC)c(OC)c2)c(=O)[nH]1` gave Shiga inhibitor -15, Pf growth 96h 31%, Pf growth 48h 16%, NS1 function inh 4%, FBPA Giardia inh -14% and CHX counter -1.
CCOC(=O)C1(CCCc2ccccc2)CCN(C(=O)CSC)CC1 was read as Shiga inhibitor -8, Pf growth 96h inconclusive, Pf growth 48h 129%, NS1 function inh -23%, FBPA Giardia inh -6% and CHX counter -2.
O=C(CSc1nc2ccccc2o1)NC1CCCC1 was read as Shiga inhibitor 20, Pf growth 96h 93%, Pf growth 48h 29%, FBPA Giardia inh 8% and CHX counter 7.
For Cc1ccc(-n2c(SCC(=O)Nc3cccc(S(=O)(=O)NC4=NCCCCC4)c3)nc3ccccc3c2=O)cc1 the results were Shiga inhibitor -13, Pf growth 96h 3.7µM*, Pf growth 48h inconclusive, NS1 function inh 28%, FBPA Giardia inh 0% and CHX counter -2.
`O=C(c1cnccn1)N1CCC[C@@]2(CCN(Cc3nccs3)C2)C1` gave FBPA Giardia inh 2%.
`CCOC(=O)C1(Cc2cccc(F)c2)CCN(Cc2cnc(C)s2)CC1` gave Shiga inhibitor 1, Pf growth 96h 2.3µM*, Pf growth 48h inconclusive, NS1 function inh 0%, FBPA Giardia inh 0% and CHX counter -3.
c1ccc(OCc2nc3ccccc3[nH]2)cc1 was read as Shiga inhibitor 75*, Pf growth 96h 25%, Pf growth 48h 114%, NS1 function inh -31%, FBPA Giardia inh -7% and CHX counter 49*.
`Cc1ccc2cccnc2c1NC(=S)NC(=O)c1ccccc1` gave Shiga inhibitor 70*, Pf growth 96h inconclusive, Pf growth 48h inconclusive, NS1 function inh -2%, FBPA Giardia inh inconclusive and CHX counter 26*.
Screening Cn1c(C(=O)Nc2ccc(Cl)cc2)cc2cc(Cl)ccc21 returned Shiga inhibitor -5, Pf growth 96h inconclusive, Pf growth 48h 3%, NS1 function inh 6%, FBPA Giardia inh -5% and CHX counter -4.
CCN1CCCC1CNC(=O)C1CCN(Cc2nc(-c3cccc(Br)c3)oc2C)CC1 (configuration not stated) was read as Shiga inhibitor -8, Pf growth 96h inconclusive, Pf growth 48h 6.6µM*, NS1 function inh 3%, FBPA Giardia inh -20% and CHX counter 2.
For Cc1cccc(N2CCN(C(=S)NCCc3ccccc3)CC2)c1C the results were Shiga inhibitor 15, Pf growth 96h 55%, Pf growth 48h 16%, NS1 function inh 4%, FBPA Giardia inh 15% and CHX counter 17.
`CNC(=S)NNC(=O)c1sccc1C` gave Shiga inhibitor 34, Pf growth 96h inconclusive, Pf growth 48h 12%, NS1 function inh 1%, FBPA Giardia inh -29% and CHX counter 18*.
`COc1ccc(NC(=O)c2cc3ccccc3cc2OC)cc1OC` gave Shiga inhibitor 23, Pf growth 96h inconclusive, Pf growth 48h -7%, NS1 function inh 0%, FBPA Giardia inh 1% and CHX counter 15*.
Cc1noc(C)c1-c1cncnc1NC1CC1 was read as FBPA Giardia inh -7%.
O=C(NC(=S)Nc1cc(S(=O)(=O)N2CCOCC2)ccc1N1CCOCC1)C1CCCC1 was read as Shiga inhibitor -21, Pf growth 96h inconclusive, Pf growth 48h -29%, FBPA Giardia inh 2% and CHX counter -5.
For Cc1c(C(=O)NC(=S)Nc2ccccc2N2CCCC2)cccc1[N+](=O)[O-] the results were Shiga inhibitor -13, Pf growth 96h inconclusive, Pf growth 48h 15µM*, NS1 function inh 23%, FBPA Giardia inh -1% and CHX counter 1.
For Cc1ccc(C(=O)Nc2ccc(NC(=O)c3ccc(C)o3)cc2)o1 the results were Shiga inhibitor 24, Pf growth 96h 21%, Pf growth 48h -7%, NS1 function inh -1%, FBPA Giardia inh 10% and CHX counter 9.
Cc1ccc(C)c(-n2cc(CNCCc3cnccn3)c(-c3ccccc3)n2)c1 was read as Shiga inhibitor 17, Pf growth 96h inconclusive, Pf growth 48h 7.4µM*, NS1 function inh 0%, FBPA Giardia inh 5% and CHX counter -1.

High-throughput results (PubChem BioAssay)
